An excerpt weighted towards active compounds, which were near 4.6% of everything screened.
D1 ag: agonists of human D1 dopamine receptor | AID 504660 | activation, % at 2 µM | 360,000 tested, 1% active | HEK293 T-REx D1 cells, calcium flux, agonist mode; further: 0% is about no effect
Target sequence (P21728 whole entry, looked up): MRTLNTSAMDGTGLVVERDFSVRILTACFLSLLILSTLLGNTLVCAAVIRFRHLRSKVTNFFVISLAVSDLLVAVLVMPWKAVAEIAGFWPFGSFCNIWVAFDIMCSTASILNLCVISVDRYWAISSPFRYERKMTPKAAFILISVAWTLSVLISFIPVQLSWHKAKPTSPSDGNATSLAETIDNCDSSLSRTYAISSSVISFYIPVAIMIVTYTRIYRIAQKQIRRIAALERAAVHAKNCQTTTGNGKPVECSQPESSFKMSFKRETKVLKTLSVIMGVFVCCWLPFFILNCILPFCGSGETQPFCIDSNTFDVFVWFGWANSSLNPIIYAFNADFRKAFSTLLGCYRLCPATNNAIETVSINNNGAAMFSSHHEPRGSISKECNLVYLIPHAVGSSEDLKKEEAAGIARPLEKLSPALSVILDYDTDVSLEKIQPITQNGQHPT
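Agonism was scored from calcium flux recorded over 180 s (1 read/s) after pintool compound addition, following a 10-cycle baseline. Cells were inducible force-coupled HEK293 TREx D1, plated overnight at 30 C and loaded with no-wash calcium dye.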
TRHR enhancer: allosteric enhancers of human TRH receptor. 360,000 tested, 0.66% active. AID 493056. P34981. TRHR cells, fluo-8 calcium fluorescence, EC20 TRH enhancement. enhancement, % at 2 µM; in the data active means enhancement above about 30%; further: 0% is about no effect
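Enhancer read-out: after compound pinning and an initial kinetic agonist-mode read, an EC20 of TRH (10 nM final) was injected and fluo-8 calcium signal (Ex 480/Em 530) followed at 1 s/cycle for 100 cycles in TRHR-expressing cells.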
D1 antag: antagonists of human D1 dopamine receptor | P21728 | HEK293 TREx D1 cells, calcium flux, dopamine EC80; active compounds read low | activity change, negative = inhibition, % at 10 µM | 360,000 tested, 3.2% active | AID 504652; in the data active means activity change below about -30%; further: on the % scale 0 is the no-effect control and ±100 the full control effect
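Tetracycline-induced HEK293 T-REx cells with force-coupled D1 receptor were loaded with a no-wash calcium dye. Compound was added after a 10 s baseline and read kinetically for 180 s; EC80 dopamine was then added and calcium flux followed another 180 s.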
TRHR ag: TRH receptor (human) agonism. P34981. TRHR cells, calcium flux fluo-8, FDSS agonist mode. activation, % at 2 µM. 360,000 tested, 0.18% active; further: 0% is about no effect
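TRHR-expressing cells, plated overnight in medium with 10% serum, were loaded with fluo-8 calcium dye at room temperature. After a 10 s baseline, library compound was pin-added and calcium release was recorded kinetically (ex 480/em 530) as agonist response.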
D1 PAM: human D1 dopamine receptor positive modulation; 360,000 tested, 0.036% active; potentiation, % at 10 µM; P21728; HEK293 TREx D1 cells, calcium flux, dopamine EC20 potentiation; in the data active means potentiation above about 30%; further: 0% is about no effect
The depositor's hits bear a star; . = not tested or not shown; ! = not confirmed by another sample. Unless noted, no stated cut-off is given here; in the data, active means activation above about 30%; inactive means the rest.

SMILES	D1 ag	TRHR enhancer	D1 antag	TRHR ag	D1 PAM
O=C(Nc1nnc(S(=O)(=O)N2CCc3ccccc32)s1)c1cccc(Cl)c1	1	-4	-7	0	-1
CCC(=O)Nc1nnc(S(=O)(=O)N2CCc3ccccc32)s1	0	21	8	3	-4
CNC(=S)SCCOc1ccc(C)cc1	2	2	-91*	0	-7
COc1cc(C(=O)OCC(=O)N2CCCC2)cc(OC)c1OC	3	-3	-42*	7	-4
CN(C)/C=C1\SC(=S)N(c2ccc(Br)cc2)C1=O	41*	3	-15	19	-2
O=C(COC(=O)CNS(=O)(=O)c1ccc(Br)cc1Cl)NCCc1ccccc1	3	7	-34*	0	-7
C/C(=C\C(=O)c1ccc(Br)cc1)NCc1ccc(C)cc1	1	40*	2	0	-8
Cn1cc(S(=O)(=O)CC(=O)N2CCCc3ccccc32)c2ccccc21	0	0	-84*	0	.
Cc1ccc2nc3c(cc2c1)c(NC(=O)C1CCCO1)nn3CC(C)C (centres undefined)	1	6	.	0	-2
Cc1ccc(OCC(=O)N(Cc2ccco2)Cc2ccco2)cc1C	2	-4	6	-1	2
CC(=O)Nc1ccc(S(=O)(=O)N2CCN=C2SCc2ccc(C)cc2)cc1	23	16	-41*	1	-3
CCOC(=O)c1cc(-c2ccccc2)n(CCCC(=O)Nc2ccc(C)c(C)c2)c1C	6	0	-48*	1	-9
CCOc1ccc(CCNC(=O)c2oc(=O)c3ccccc3c2-c2ccc(C)cc2)cc1OCC	0	-4	1	0	6
Brc1ccc(-c2noc(COc3ccc4ccccc4c3)n2)o1	27	15	-52*	0	-7
Cc1c([S+](=O)([O-])N2CCN([S+](=O)([O-])c3c(F)cccc3F)CC2)sc2ccc(Cl)cc12	2	1	-31*	1	-1
Cc1cc(C)c(C(=O)CSc2n[nH]c(=O)n2C2CC2)cc1C	11	0	-37*	-1	-9
CCOc1ccc(NC(=O)CCc2nc3cccnc3n2-c2ccccc2)cc1	1	-1	5	-2	-5
CC(C)Cn1cc(NC(=O)NCc2ccccc2Cl)c2ccccc2c1=O	4	3	1	-1	-4
CCC1=NN(C(=O)Cc2ccc([N+](=O)[O-])cc2)C(O)(C(F)(F)F)C1 (centres undefined)	33*	-1	-12	-2	-3
O=C(Nc1ccccn1)C1CCN(S(=O)(=O)c2ccc3c(c2)OCCCO3)CC1	11	3	-3	0	-9
COCc1cc(C)nc(SCc2ccc(Cl)cc2)c1C#N	36*	3	-32*	-1	-3
Cn1c(=O)c(Nc2ccc(Cl)cc2)c2c3c(cccc31)C(=O)c1ccccc1-2	78*	0	4	17	7
COc1ccc(CNC(=O)CCS(=O)(=O)c2cc(Br)cc3c2N(C(=O)C2CC2)CC3)cc1	1	1	-5	-1	-1
Cc1c(Cl)cccc1NC(=O)Cn1c(=O)n(Cc2nc(-c3ccccc3)no2)c(=O)c2cc3c(cc21)OCO3	7	-2	1	-1	-2
O=C1CSC(=S)N1c1cccc(Br)c1	3	-16	-83*	-1	-16
SMILES	D1 ag	TRHR enhancer	D1 antag	TRHR ag	D1 PAM
Cc1ccc(C(=O)NCc2ccccc2CN2CCCC2)cc1S(=O)(=O)N1CCOCC1	0	0	-22	0	-20
CC(C)c1ccccc1NC(=O)COC(=O)COc1ccccc1[N+](=O)[O-]	3	-1	18	0	-2
Cc1csc(SCCn2c(N3CCN(c4ccccc4)CC3)nc3c2c(=O)[nH]c(=O)n3C)n1	-1	5	-64*	-1	0
CCOCCCn1c(=N)c(C(=O)NC2CCCCC2)cc2c(=O)n3ccccc3nc21	-2	1	-3	-1	0
COc1cc(Cl)c(C)cc1NC(=O)c1cnn(-c2ccc(F)cc2F)c1C1CCN(C(=O)OC(C)(C)C)CC1	0	15	-41*	1	-5
CCc1cccc(NC(=O)c2ccc3c(c2)c(C)c(C)n3Cc2ccc(F)cc2)c1	6	2	-11	0	-3
O=C(CCc1ccccc1)Nc1cccc([N+](=O)[O-])c1	10	-2	-13	-1	0
Cc1ccc(S(=O)(=O)N2CCC(C(=O)Nc3ccc4c(c3)OCO4)CC2)cc1	2	3	-47*	0	-9
CC(=O)Nc1ccc(NC(=O)CSc2nnc(NC(=O)C3CC3)s2)cc1	1	1	-23	1	-10
COc1ccc(-c2cc3nc(-c4ccc(C)cc4)cc(C(F)(F)F)n3n2)cc1	2	4	-17	-1	-1
Cc1cccc(C(=O)Nc2ccc(C(=O)OCc3cc(=O)n4nc(CC(C)C)sc4n3)cc2)c1	1	6	-3	1	1
O=S(=O)(c1ccccc1)C1CON(Cc2ccccc2)C1c1ccccc1 (centres undefined)	2	14	-9	1	-3
Nc1c(C(=O)Nc2nc3ccccc3s2)sc2nc(-c3cccs3)ccc12	112*	2	3	-1	-3
Cc1cccc(C)c1NC(=O)CN(C)C(=O)CSCc1c(C)noc1C	0	13	18	-1	-1
COc1cccc(OC)c1OCCOc1ccc(C(=O)c2ccccc2)cc1	22	-9	-35*	-1	-6
COc1ccc(C2N(C(=O)CN3CCCC3)CCCN2S(=O)(=O)c2ccccc2)cc1 (centres undefined)	32*	4	8	-1	3
CCc1nc2ccccc2n1CC(=O)N1CCN(S(=O)(=O)c2cccc(C(F)(F)F)c2)CC1	-1	-15	-7	1	-6
COc1ccc(C2C(C(=O)c3cccs3)=C(O)C(=O)N2c2nnc(C)s2)cc1OC (centres undefined)	77*	8	3	193*	-5
CCC(C)c1ccccc1OCCOCCN1CCCC1 (centres undefined)	10	-4	-30*	0	-18
COc1ccccc1NC(=O)CSc1ncc2c(n1)-c1ccccc1N(Cc1ccccc1C)S2(=O)=O	4	-2	-2	1	3
COc1ccc(C(=O)Nc2ccc3oc(-c4ccc(F)cc4Cl)nc3c2)cc1	0	-7	-38*	0	-3
CCn1c(SCC(=O)N(C)CC(=O)Nc2cccc(OC)c2)nnc1-c1ccco1	4	27	2	0	0
CCCCOc1ccc(Cn2c(=O)oc3ccc(C)cc32)cc1	12	-2	-79*	3	-8

Source: PubChem BioAssay (National Center for Advancing Translational Sciences (NCATS))
